This passage reports residual activity results from ChEMBL document CHEMBL2218924, “A broad activity screen in support of a chemogenomic map for kinase signalling research and drug discovery” (Biochem J, 2013).

The structures appear in SMILES notation.

Assay [1] concerns the target T1, Ephrin type-A receptor 3 (Homo sapiens) (UniProt P29320).
T1 sequence (whole entry): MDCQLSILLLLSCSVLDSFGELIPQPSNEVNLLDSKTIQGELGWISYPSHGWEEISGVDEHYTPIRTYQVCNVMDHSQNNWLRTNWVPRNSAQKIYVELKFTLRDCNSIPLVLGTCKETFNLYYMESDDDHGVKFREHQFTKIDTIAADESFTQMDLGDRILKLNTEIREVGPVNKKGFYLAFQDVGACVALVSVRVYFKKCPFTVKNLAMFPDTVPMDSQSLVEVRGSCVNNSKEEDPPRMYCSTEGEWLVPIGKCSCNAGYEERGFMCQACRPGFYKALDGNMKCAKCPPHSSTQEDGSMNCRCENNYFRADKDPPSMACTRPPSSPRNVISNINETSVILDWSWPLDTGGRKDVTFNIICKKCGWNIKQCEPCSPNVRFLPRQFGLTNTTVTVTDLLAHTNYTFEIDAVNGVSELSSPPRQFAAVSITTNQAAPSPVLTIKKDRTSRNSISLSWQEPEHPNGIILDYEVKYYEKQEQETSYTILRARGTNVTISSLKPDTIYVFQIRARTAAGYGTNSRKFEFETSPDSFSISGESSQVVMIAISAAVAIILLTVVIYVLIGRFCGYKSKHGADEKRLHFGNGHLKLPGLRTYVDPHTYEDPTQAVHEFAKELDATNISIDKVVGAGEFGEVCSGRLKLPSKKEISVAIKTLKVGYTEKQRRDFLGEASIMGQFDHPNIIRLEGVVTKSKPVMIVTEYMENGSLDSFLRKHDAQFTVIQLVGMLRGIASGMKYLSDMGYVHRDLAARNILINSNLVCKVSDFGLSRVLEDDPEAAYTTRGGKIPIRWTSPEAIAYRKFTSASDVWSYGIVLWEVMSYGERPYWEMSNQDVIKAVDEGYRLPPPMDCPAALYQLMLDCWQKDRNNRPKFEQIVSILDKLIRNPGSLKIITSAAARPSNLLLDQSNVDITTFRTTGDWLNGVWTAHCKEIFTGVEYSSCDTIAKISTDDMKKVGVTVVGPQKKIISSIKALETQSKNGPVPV
The settings on record: at 10 µM.

Assay [2] addresses Ephrin type-A receptor 4 (Homo sapiens) (UniProt P54764). The settings on record: at 1 µM.
The target is the same in assay [3]. The settings on record: at 10 µM.
The target in assay [4] is Ephrin type-A receptor 5 (Homo sapiens) (UniProt P54756). The settings on record: at 1 µM.
Assay [5] shares this target. The settings on record: at 10 µM.
For assay [6], the target named is Ephrin type-A receptor 7 (Homo sapiens) (UniProt Q15375). The settings on record: at 1 µM.
The target is the same in assay [7]. The settings on record: at 10 µM.
In assay [8] the target is T2, Ephrin type-A receptor 8 (Homo sapiens) (UniProt P29322).
T2 sequence (whole entry): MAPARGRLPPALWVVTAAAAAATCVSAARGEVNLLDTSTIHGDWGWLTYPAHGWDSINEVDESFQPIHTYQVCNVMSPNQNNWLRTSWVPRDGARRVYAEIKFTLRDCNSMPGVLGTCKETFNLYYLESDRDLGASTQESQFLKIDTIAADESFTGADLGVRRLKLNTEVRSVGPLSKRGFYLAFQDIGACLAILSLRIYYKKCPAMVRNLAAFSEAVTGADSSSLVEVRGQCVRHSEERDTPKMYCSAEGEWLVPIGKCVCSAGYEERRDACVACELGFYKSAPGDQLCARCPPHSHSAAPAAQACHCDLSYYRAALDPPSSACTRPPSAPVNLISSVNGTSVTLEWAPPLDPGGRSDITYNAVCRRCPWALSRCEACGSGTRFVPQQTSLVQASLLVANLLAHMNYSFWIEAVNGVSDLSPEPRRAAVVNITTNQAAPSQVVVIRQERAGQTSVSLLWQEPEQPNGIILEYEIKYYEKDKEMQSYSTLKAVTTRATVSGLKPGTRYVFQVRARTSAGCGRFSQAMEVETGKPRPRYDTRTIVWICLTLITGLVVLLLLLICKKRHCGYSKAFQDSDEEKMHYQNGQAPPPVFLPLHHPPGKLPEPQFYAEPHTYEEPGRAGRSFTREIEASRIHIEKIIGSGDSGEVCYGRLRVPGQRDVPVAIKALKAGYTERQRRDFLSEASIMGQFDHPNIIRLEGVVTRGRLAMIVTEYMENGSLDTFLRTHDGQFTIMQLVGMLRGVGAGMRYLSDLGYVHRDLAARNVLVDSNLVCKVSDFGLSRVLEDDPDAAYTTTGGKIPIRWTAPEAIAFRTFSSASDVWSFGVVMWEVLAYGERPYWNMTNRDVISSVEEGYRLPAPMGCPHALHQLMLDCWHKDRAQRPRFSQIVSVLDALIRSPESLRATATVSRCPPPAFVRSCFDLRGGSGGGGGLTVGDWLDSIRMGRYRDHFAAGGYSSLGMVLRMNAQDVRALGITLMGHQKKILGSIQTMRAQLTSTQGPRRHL
The settings on record: at 1 µM.

Assay [9] deals with T2, Ephrin type-A receptor 8 (Homo sapiens). The settings on record: at 10 µM.
The target of assay [10] is T3, Ephrin type-B receptor 1 (Homo sapiens) (UniProt P54762).
T3 sequence (whole entry): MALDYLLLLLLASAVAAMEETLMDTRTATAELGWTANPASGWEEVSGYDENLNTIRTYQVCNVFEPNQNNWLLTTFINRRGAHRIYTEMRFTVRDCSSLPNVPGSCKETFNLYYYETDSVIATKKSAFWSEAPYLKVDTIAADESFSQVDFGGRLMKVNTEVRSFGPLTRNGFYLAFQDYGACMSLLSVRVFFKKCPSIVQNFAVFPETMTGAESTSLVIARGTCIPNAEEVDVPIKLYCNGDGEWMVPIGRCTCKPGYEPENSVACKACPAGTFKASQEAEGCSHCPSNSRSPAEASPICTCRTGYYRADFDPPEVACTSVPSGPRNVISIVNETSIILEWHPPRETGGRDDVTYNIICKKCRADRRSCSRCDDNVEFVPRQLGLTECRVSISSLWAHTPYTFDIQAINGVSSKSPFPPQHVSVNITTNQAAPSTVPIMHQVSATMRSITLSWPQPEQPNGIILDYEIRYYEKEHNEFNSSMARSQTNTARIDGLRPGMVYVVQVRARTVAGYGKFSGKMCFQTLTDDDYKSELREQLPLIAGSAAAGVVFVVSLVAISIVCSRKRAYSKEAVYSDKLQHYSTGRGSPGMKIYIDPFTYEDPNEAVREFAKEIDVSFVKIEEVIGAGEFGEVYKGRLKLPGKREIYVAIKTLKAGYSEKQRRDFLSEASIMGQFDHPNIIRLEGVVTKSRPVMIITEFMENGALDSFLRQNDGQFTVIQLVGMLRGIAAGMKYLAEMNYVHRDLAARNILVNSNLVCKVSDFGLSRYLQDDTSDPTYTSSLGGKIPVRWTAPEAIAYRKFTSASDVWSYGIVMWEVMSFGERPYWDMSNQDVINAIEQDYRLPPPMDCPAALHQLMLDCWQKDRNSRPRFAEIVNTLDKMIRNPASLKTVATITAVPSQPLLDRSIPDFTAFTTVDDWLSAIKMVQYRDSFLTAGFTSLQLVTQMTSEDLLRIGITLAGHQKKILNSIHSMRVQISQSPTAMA
The settings on record: at 1 µM.

Sequence of Ephrin type-A receptor 7 (Homo sapiens) (Q15375 28-998 limits assumed): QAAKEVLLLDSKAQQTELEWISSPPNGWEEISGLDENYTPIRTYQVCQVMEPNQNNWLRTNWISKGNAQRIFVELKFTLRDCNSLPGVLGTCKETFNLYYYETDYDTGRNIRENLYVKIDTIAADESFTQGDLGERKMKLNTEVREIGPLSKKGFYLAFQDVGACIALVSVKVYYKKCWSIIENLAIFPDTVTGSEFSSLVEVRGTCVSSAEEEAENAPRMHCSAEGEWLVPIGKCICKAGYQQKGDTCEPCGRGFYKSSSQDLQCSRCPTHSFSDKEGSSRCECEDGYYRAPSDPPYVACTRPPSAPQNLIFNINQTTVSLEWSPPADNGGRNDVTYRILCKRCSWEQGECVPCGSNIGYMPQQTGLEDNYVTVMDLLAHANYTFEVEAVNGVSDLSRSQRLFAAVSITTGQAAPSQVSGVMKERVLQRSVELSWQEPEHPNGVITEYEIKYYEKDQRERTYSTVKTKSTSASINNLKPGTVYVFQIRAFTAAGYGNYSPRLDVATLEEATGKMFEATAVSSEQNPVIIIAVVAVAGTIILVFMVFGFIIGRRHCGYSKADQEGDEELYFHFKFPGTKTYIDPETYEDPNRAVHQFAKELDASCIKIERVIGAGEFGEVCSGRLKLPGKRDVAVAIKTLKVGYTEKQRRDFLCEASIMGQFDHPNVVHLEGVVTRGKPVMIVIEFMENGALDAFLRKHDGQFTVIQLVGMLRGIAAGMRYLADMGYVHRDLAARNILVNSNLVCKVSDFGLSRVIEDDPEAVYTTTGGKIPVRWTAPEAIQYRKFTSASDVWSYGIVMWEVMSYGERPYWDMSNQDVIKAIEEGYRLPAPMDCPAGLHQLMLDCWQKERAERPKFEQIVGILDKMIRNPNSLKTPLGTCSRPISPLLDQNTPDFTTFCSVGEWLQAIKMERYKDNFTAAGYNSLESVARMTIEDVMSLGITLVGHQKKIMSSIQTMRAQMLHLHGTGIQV
Sequence of Ephrin type-A receptor 4 (Homo sapiens) (P54764 whole entry): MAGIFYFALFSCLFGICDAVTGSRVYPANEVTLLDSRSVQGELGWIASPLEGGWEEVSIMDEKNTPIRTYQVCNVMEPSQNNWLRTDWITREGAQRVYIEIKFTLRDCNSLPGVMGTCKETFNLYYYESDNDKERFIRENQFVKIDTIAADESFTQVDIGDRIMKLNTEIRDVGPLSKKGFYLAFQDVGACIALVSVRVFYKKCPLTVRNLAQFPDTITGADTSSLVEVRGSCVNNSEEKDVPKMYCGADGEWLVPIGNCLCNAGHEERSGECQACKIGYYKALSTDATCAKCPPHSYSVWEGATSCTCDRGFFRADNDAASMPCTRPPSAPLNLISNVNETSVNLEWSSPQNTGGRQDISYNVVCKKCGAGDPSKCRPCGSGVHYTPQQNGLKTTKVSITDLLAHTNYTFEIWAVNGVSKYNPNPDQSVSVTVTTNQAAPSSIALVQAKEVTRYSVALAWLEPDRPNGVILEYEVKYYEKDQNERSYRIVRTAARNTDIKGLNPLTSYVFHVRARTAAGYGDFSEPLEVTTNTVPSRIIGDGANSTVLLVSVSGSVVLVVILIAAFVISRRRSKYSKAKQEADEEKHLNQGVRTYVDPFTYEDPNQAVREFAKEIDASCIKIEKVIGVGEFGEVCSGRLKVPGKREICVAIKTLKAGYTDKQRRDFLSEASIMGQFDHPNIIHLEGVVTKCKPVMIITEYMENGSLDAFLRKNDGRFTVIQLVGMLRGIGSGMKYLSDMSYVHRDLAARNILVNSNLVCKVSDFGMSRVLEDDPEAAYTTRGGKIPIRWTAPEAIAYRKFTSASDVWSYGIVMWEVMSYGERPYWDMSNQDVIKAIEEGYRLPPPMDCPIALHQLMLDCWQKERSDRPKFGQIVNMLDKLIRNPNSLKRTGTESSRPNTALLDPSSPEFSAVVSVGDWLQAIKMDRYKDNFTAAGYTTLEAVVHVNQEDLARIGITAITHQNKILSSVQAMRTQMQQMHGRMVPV
Sequence of Ephrin type-A receptor 5 (Homo sapiens) (P54756 whole entry): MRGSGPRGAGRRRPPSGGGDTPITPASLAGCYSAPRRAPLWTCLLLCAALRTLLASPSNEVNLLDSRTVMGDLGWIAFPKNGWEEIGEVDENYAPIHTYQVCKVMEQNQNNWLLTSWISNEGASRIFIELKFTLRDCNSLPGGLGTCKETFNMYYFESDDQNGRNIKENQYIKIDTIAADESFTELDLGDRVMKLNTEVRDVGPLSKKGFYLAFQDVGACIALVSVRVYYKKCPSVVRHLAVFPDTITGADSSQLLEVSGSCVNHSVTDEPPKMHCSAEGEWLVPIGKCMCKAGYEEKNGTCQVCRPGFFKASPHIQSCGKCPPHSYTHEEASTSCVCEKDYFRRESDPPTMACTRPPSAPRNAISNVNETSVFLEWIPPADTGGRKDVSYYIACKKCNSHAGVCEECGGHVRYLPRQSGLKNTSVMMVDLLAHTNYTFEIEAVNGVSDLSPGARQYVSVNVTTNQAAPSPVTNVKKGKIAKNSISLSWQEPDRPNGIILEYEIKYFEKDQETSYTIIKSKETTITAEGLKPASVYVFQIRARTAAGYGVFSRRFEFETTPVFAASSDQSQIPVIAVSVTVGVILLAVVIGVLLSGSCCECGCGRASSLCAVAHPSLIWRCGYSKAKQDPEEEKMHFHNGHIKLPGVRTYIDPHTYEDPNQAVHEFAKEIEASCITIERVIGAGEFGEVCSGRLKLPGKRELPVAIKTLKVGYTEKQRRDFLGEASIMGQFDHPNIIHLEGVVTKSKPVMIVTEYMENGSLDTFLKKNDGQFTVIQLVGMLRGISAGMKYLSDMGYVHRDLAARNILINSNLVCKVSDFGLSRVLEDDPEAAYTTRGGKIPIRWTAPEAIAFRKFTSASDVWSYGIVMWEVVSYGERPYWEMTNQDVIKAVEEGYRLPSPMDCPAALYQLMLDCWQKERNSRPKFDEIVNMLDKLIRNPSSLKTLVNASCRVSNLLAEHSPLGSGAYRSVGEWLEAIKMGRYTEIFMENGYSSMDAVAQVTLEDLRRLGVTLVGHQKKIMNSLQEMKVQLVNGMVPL

For orientation: residual activity means the share of the control activity or signal that is left under treatment. A high value points to a small loss of activity. For `CCOc1cc2ncnc(Nc3cccc(Br)c3)c2cc1OCC`, the residual activity in assay [1] stood at 22%; in assay [2] it was 86%; in assay [3], 31%; in assay [4], 50%; in assay [5], 9%; in assay [6], 48%. The residual activity in assay [7] is 7%; in assay [8], 54%; in assay [9], 20%; in [10], 48%.
